In the supplement of paper PMC10338343:
± gives the standard deviation.

Legend:
[1] = test system: MILI (PIWIL2) piRISC loaded with L1MC piRNA (26 nt); experiment: pre-steady-state target cleavage rate (min^-1); guide: L1MC piRNA 5'p-UAACUAAAUACUAUGCAAGCUGUAGG; higher = faster piRNA-guided slicing of the target
Method in brief: (§1)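 Cleave-'n-Seq reactions paired 0.1 nM transcribed, DNA-blocked target RNA library with 1 nM active affinity-purified piRISC holding one synthetic guide, plus or minus 500 nM GTSF1 partner protein, in HEPES–potassium acetate buffer at 33 °C for 0–8 or 0–960 min. After sequencing of uncleaved targets and normalisation to depth and weakly complementary targets, the pre-steady-state cleavage rate was taken from a burst-and-steady-state fit. Three trials were pooled, and k3 was capped at 0.0001 min^-1.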

[2] = test system: EfPiwi piRISC loaded with L1MC piRNA (26 nt); experiment: pre-steady-state target cleavage rate (min^-1); auxiliary factor: 500 nM Ephydatia muelleri Gtsf1; guide: L1MC piRNA 5'p-UAACUAAAUACUAUGCAAGCUGUAGG; MIWI and MILI are mouse PIWI proteins and EfPiwi is from a freshwater sponge; tags in brackets are library labels; higher = faster piRNA-guided slicing of the target
Method in brief: as §1

[3] = auxiliary factor: 500 nM mouse GTSF1
[4] = auxiliary factor: none (no GTSF1)

| Sequence | pre-steady-state target cleavage rate [1, 3] | pre-steady-state target cleavage rate [1, 4] | pre-steady-state target cleavage rate [2] |
| --- | --- | --- | --- |
| UCCUGGUACACCUUGCAAAGUAUUUAGUUA | 0.0646 ± 0.011 | 0.0081 ± 0.0033 | – |
| UCCUGGUACAGGUUGCAUAGUAUUUUGUUA | 0.189 ± 0.042 | 0.0111 ± 0.0045 | – |
| UCCUGGUACAGCUUGGAUAGUAUUUUGUUA | 0.0944 ± 0.022 | 0.00486 ± 0.0048 | – |
| UCCUGGAUCAGGAAGCAUAGUAUUUAGUAA | 0.0716 ± 0.014 | 0.00297 ± 0.0022 | – |
| UCCUGGAUGUCGAAGCAUAGUAUAUAGUUA | 0.0508 ± 0.015 | 0.00342 ± 0.0022 | – |
| UCCUGGAUGUCCUUGAAUAGUAUUUAGUUA | 0.122 ± 0.023 | 0.011 ± 0.0029 | – |
| UCCUGGAUGUCGUUGCAUAGUAUUUAAGUUA | 0.191 ± 0.032 | 0.00676 ± 0.0028 | – |
| UCCUGGAUGUCCUUGCUUUGUAUUUAGUUA | 0.00984 ± 0.0041 | 0.00458 ± 0.0025 | – |
| UCCUGGAUCAGCAUGGAUAGUAUUUAGUUA | 0.19 ± 0.0097 | 0.0106 ± 0.0024 | – |
| UCCUGGAUGUCCUUGCAUUGUAUUAAGUUA | 0.0479 ± 0.012 | 0.00424 ± 0.0019 | – |
| UCCUGGAUCAGCUUGCAUAGUUUUUUGUUA | 0.0453 ± 0.011 | 0.00417 ± 0.0027 | – |
| UCCUGGAUGAGCUUGCAUAGUUAUUUAGUUA | 0.0115 ± 0.0045 | 0.00489 ± 0.0022 | – |
| UCCUGGAACAGCUACCAUAGUAUUUAGUAA | 0.23 ± 0.028 | 0.00298 ± 0.0029 | – |
| UCCUGGAUCAGGUUGCAUAGUAUUUAGUUA | 0.182 ± 0.02 | 0.00807 ± 0.0024 | – |
| UCCUGGAUGUGCUUGGAUAGUAUAUAGUUA | 0.118 ± 0.026 | 0.00335 ± 0.0032 | – |
| UCCUGGAACAGCUUGCAUAGAUUUUAGUUA | 0.0289 ± 0.0057 | 0.003 ± 0.0026 | – |
| UCCUGGAUGUGGUUGGAUAGUAUUUAGUUA | 0.109 ± 0.019 | 0.00858 ± 0.0028 | – |
| UCCUGGAUGUCGAGGCAUAGUAUUUAGUUA | 0.0728 ± 0.016 | 0.00723 ± 0.0026 | – |
| UCCUGGUACAGCAUGCAUAGUAUUUUGUUA | 0.11 ± 0.022 | 0.00364 ± 0.0034 | – |
| UCCUGGUACAGCUUCGUUAGUAUUUAGUAA | 0.165 ± 0.04 | 0.00388 ± 0.0027 | – |

| Sequence | pre-steady-state target cleavage rate [1, 3] | pre-steady-state target cleavage rate [1, 4] | pre-steady-state target cleavage rate [2] |
| --- | --- | --- | --- |
| UCCUGGAACAGCUAGGAUAGUAUUUAGUUA | 0.26 ± 0.016 | 0.00746 ± 0.002 | – |
| UCCUGGAUGUGCUUGCUUAGUUUUUAGUUA | 0.011 ± 0.0063 | 0.00656 ± 0.0028 | – |
| UCCUGGAUGAGCUUGGUUAGUAUUUAGUAA | 0.175 ± 0.027 | 0.0063 ± 0.0023 | – |
| UCCUGGUACAGCUUGCAUAGAUAUUUAGUUA | 0.0243 ± 0.011 | 0.00568 ± 0.0026 | – |
| UCCUGGAUGUCGUCGCAUAGUAUUUAGUUA | 0.0893 ± 0.012 | 0.00436 ± 0.0024 | – |
| UCCUGGAUCAGCUUGCUAGUAUUUAGUUA | 0.0105 ± 0.0043 | 0.00365 ± 0.0022 | – |
| UCCUGGAUCAGCUUGCAUAGUGAUUUAGUUA | 0.0194 ± 0.0067 | 0.00404 ± 0.0022 | – |
| UCCUGGAUGAGCUUGCAAGUAUUUAGUUA | 0.0177 ± 0.0056 | 0.00379 ± 0.0026 | – |
| UCCUGGAUGAGCUAGCAUAGUAUAUAGUUA | 0.242 ± 0.034 | 0.0046 ± 0.0022 | – |
| UCCUGGAUGUCGAAGCAUAGUAUUUUAGUUA | 0.0433 ± 0.01 | 0.00324 ± 0.0028 | – |
| UCCUGGAUGUCCUUGCAUAGUUAUUUAGUUA | 0.0103 ± 0.0056 | 0.00393 ± 0.0027 | – |
| UCCUGGAUGUGCAUGCAUAGUAAUUAGUUA | 0.0501 ± 0.008 | 0.00833 ± 0.002 | – |
| UCCUGGAUGAGCUAGCAAAGUAUUUAGUUA | 0.0455 ± 0.0079 | 0.00456 ± 0.0024 | – |
| UCCUGGAUGAGCUUGGAAAGUAUUUAGUUA | 0.0843 ± 0.011 | 0.00571 ± 0.0018 | – |
| UCCUCCAACACCUUGCAUAGUAUUUAGUUA | 0.192 ± 0.022 | 0.00554 ± 0.0024 | – |
| UCCUGGAUGAGCAUGCUUAGUAUUUAGUUA | 0.115 ± 0.011 | 0.0087 ± 0.0027 | – |
| UCCUGGAUGUCGUUGUAUAGUAUUUAGUUA | 0.151 ± 0.017 | 0.0105 ± 0.0023 | – |
| UCCUGCUACAGCAAGCAUAGUAUUUAGUAA | 0.281 ± 0.026 | 0.00383 ± 0.0032 | – |
| UCCUGGAUCAGGAUGCAUAGUAUUUAGUAA | 0.128 ± 0.012 | 0.00364 ± 0.002 | – |
| UCCUGGAUGUGCCUUGCAUAGUAUUUAGUUA | 0.111 ± 0.022 | 0.00996 ± 0.0032 | – |

| Sequence | pre-steady-state target cleavage rate [1, 3] | pre-steady-state target cleavage rate [1, 4] | pre-steady-state target cleavage rate [2] |
| --- | --- | --- | --- |
| UCCUGGAUGUCGUUGCUUAGUAUUUAGUAA | 0.0495 ± 0.02 | 0.00388 ± 0.0022 | – |
| UCCUGGAACAGCUUGCUUAGUAUUUACUUA | 0.187 ± 0.032 | 0.00316 ± 0.0028 | – |
| UCCUGGAACAGCUUGCAUAGUAUUUAGUAUA | 0.273 ± 0.027 | 0.00406 ± 0.0038 | – |
| UCCUGGAUGUGCUUGGAUAGUAUUAAGUUA | 0.0647 ± 0.018 | 0.00591 ± 0.0023 | – |
| UCCUGCUACAGCUUGCUUAGUAUUUAGUUA | 0.248 ± 0.013 | 0.00684 ± 0.0021 | – |
| UCCUGGAUGUCGUUGCUUAGUAUUUAGUUA | 0.0857 ± 0.011 | 0.00861 ± 0.002 | – |
| UCCUCCUACAGCUUGCUAGUAUUUAGUUA | 0.037 ± 0.013 | 0.00462 ± 0.0021 | – |
| UCCUGGAUGUCCUUGCAUUGUUUUUAGUUA | 0.00791 ± 0.0055 | 0.00421 ± 0.0023 | – |
| UCCUGGUACUGCUUGCAUAGUUUUUAGUUA | 0.0403 ± 0.012 | 0.00996 ± 0.0046 | – |
| UCCUGGAUGAGCUUGCUAUGUAUUUAGUUA | 0.00711 ± 0.0026 | 0.00524 ± 0.0027 | – |
| UCCUGGAUGUCGAAGCAUAGUAGUUUAGUUA | 0.00907 ± 0.0034 | 0.00276 ± 0.0022 | – |
| UCCUCCUACAGCUUUGCAUAGUAUUUAGUUA | 0.291 ± 0.017 | 0.00758 ± 0.0021 | 0.123 ± 0.036 |
| UCCUCCUACUGCUUGCAUUGUAUUUAGUUA | 0.212 ± 0.013 | 0.00808 ± 0.0019 | 0.0605 ± 0.016 |
| UCCUGGAUGAGCUUGCAUAGUAUUUAGUUA [g2:g21:cont:t1A] | 0.244 ± 0.014 | 0.0101 ± 0.0024 | 0.0338 ± 0.0087 |
| UCCUGGAACAGGUUGGAUAGUAUUUAGUUA | 0.164 ± 0.02 | 0.00851 ± 0.0024 | 0.00375 ± 0.0014 |
| UCCUGGAUGUCCUAGCAUAGUUUUUAGUUA | 0.0106 ± 0.0049 | 0.00512 ± 0.0022 | – |
| UCCUGGAUGAGCUAGCAUAGUAAUUAGUUA | 0.131 ± 0.018 | 0.00472 ± 0.0025 | 0.00293 ± 0.0021 |
| UCCUGGAACAGCUUGCAAAGUAUUUAGUUA | 0.135 ± 0.0089 | 0.00796 ± 0.0019 | 0.0333 ± 0.0089 |
| UCCUGGUACAGCUUGCAUAGUUAUUUAGUUA | 0.0143 ± 0.0076 | 0.00549 ± 0.0044 | – |
